Source: paper PMC4336329 (PLoS ONE, 2015)
About 14,000 (4.5%) of roughly 310,000 compounds showed an effect of 50% or more. Effects have a minus sign here. What follows is part of a selection rich in strong results, with near analogues and random picks from the rest.

These compounds were tested against human ether-à-go-go-related gene (hERG) potassium channel (human, UniProt Q12809) (assay: primary screen, population patch clamp on CHO cells stably expressing hERG; higher = less effect of the substance).
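Also: peak tail current of the secondary pulse compared with the same well before compound.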

Chain of human ether-à-go-go-related gene (hERG) potassium channel (Q12809 whole entry, looked up): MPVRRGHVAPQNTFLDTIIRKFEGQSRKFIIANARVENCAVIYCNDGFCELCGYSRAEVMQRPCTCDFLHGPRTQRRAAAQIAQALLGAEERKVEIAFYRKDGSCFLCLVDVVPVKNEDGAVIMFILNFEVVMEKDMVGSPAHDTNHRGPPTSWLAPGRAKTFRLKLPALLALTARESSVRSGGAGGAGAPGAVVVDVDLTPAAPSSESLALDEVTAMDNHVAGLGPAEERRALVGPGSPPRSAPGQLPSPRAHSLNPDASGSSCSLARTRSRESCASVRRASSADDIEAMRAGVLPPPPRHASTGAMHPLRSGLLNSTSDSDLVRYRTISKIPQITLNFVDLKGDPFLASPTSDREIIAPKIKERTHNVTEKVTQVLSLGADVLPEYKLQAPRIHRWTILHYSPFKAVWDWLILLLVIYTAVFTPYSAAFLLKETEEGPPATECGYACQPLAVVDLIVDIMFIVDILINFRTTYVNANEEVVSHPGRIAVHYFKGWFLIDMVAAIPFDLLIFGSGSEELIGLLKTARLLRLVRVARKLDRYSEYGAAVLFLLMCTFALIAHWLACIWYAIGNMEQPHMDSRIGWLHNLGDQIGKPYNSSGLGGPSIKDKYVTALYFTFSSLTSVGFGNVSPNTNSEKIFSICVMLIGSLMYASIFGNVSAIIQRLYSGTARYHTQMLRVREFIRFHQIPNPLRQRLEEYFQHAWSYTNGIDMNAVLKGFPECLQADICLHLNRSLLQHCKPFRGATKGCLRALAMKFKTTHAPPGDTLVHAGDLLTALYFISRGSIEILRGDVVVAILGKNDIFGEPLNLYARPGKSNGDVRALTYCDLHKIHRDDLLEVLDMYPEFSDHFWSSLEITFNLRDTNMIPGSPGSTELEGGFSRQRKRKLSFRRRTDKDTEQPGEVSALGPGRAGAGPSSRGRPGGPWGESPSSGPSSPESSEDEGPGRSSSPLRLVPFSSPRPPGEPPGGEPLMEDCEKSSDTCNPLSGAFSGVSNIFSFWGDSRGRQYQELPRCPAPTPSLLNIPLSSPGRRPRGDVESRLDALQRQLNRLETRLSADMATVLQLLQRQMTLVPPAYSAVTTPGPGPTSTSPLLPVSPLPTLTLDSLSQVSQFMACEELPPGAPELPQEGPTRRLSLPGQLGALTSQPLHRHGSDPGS

Compared with `Cc1nn(C)c(C)c1CCC(=O)NC1CC(C)(C)Cc2c1cnn2-c1ccccc1` (stereo not drawn), `COC(=O)CCC(=O)NC1CC(C)(C)Cc2c1cnn2-c1ccccc1` (stereo not drawn) is higher in “hERG current change (%, negative = inhibition) at 10uM” value: -28.1% for the first, -12% for the second.

Compared with `CCc1nccn1CCC(=O)NC1CC(C)(C)Cc2c1cnn2-c1ccc(C)cc1` (stereo not drawn), `Cc1ccc(-n2ncc3c2CC(C)(C)CC3NC(=O)CCc2cnn(C)c2)cc1` (stereo not drawn) is lower in “hERG current change (%, negative = inhibition) at 10uM” value: -22.1% for the first, -52.6% for the second.

Going from `CC1(C)Cc2c(cnn2-c2ccccc2)C(NC(=O)CCc2ccncc2)C1` (stereo not drawn) to `Cc1ccc(-n2ncc3c2CC(C)(C)CC3NC(=O)CCc2ccncc2)cc1` (stereo not drawn), the “hERG current change (%, negative = inhibition) at 10uM” value falls from -68.8% to -72.2%.

Compared with `C=CCC(=O)NC1CC(C)(C)Cc2c1cnn2-c1ccc(C)cc1` (stereo not drawn), `C=CCC(=O)NC1CC(C)(C)Cc2c1cnn2-c1ccccc1C` (stereo not drawn) is higher in “hERG current change (%, negative = inhibition) at 10uM” value: -69.7% for the first, 4.35% for the second.

First: CSCCC(=O)NC1CC(C)(C)Cc2c1cnn2-c1ccccc1C (stereo not drawn)
Second: Cc1ccccc1-n1ncc2c1CC(C)(C)CC2NC(=O)CCC1=NNC(=O)CC1 (stereo not drawn)
The “hERG current change (%, negative = inhibition) at 10uM” value of the first is higher: -10.4% for the first, -75.9% for the second.

Compared with `COc1ccc(-n2ncc3c2CC(C)(C)CC3NC(=O)CCC2=NNC(=O)CC2)cc1` (stereo not drawn), `Cc1ccc(-n2ncc3c2CC(C)(C)CC3NC(=O)CCc2ccc(=O)[nH]n2)cc1` (stereo not drawn) is lower in “hERG current change (%, negative = inhibition) at 10uM” value: 15.8% for the first, -11.2% for the second.

Compared with `COC(=O)CCCC(=O)NC1CC(C)(C)Cc2c1cnn2-c1ccc(C)cc1` (stereo not drawn), `Cc1ccc(-n2ncc3c2CC(C)(C)CC3NC(=O)CCCN2CCCC2=O)cc1` (stereo not drawn) is higher in “hERG current change (%, negative = inhibition) at 10uM” value: -24.7% for the first, -1.21% for the second.

First: CCCCOc1ccc(C(=O)NCC(=O)OC2CCOC2=O)cc1 (stereo not drawn)
Second: COc1ccc(NC(=O)CN(C)C(=O)CCCNC(=O)c2ccc(Cl)cc2)cc1
The “hERG current change (%, negative = inhibition) at 10uM” value of the first is higher: 4.84% for the first, -30.8% for the second.

First: Cc1cc(C(=O)N/N=C/c2sc(N3CCOCC3)nc2-c2ccccc2)c(C)o1
Second: Cn1c(CN2CCOCC2)nc2cc(NC(=O)c3ccccc3Cl)ccc21
The “hERG current change (%, negative = inhibition) at 10uM” value of the first is higher: 8.26% for the first, -10.4% for the second.

Going from `COc1ccc(C(=O)N2CCCC2)cc1S(=O)(=O)N1CCOCC1` to `COc1ccccc1NC(=O)COn1nnc2ccc(S(=O)(=O)N3CCOCC3)cc21`, the “hERG current change (%, negative = inhibition) at 10uM” value rises from -1.7% to 4.92%.

First: CCN[C@H]1CN(CCCOC)S(=O)(=O)c2sc(S(N)(=O)=O)cc21
Second: COc1ccc(NC(=O)CCCCCN2C(=O)CCC2=O)cc1Cl
The “hERG current change (%, negative = inhibition) at 10uM” value of the first is higher: 2.51% for the first, -2.22% for the second.

Compared with `CC(C)NS(=O)(=O)c1ccc(CCC(=O)N2CCc3ccccc3C2)cc1`, `Cc1ccc(S(=O)(=O)N(C)CCCC(=O)Nc2cccc3ccccc23)cc1` is lower in “hERG current change (%, negative = inhibition) at 10uM” value: -11.9% for the first, -28.1% for the second.

Compared with `Cc1c(C(=O)OCC(=O)c2ccc3c(c2)OCCO3)oc2ccccc12`, `CC(=O)OCCN(Cc1ccccc1)Cc1ccc2c(c1)OCO2` is lower in “hERG current change (%, negative = inhibition) at 10uM” value: 4.75% for the first, -10.8% for the second.

Going from `COc1cc(/C=C2\CCC(C3CCCC3)C2=O)cc(OC)c1OC` (stereo not drawn) to `COc1ccc(CCNC(=O)C(=O)Nc2ccc3nc4n(c(=O)c3c2)CCCCC4)cc1OC`, the “hERG current change (%, negative = inhibition) at 10uM” value falls from 9.98% to -27.3%.

Compared with `O=C(CSc1nnc2ncccn12)Nc1cccc2ccccc12`, `Cc1ccccc1NC(=O)CSc1nc(-c2ccccc2)cc(=O)[nH]1` is higher in “hERG current change (%, negative = inhibition) at 10uM” value: 5.09% for the first, 24.9% for the second.

First: CC(=O)Nc1ccc(NC(=S)NC(=O)/C=C/c2ccc(Cl)cc2)cc1
Second: CN(CC(=O)Nc1ccc(Cl)cc1)C(=O)CCNC(=O)c1ccc(Cl)cc1
The “hERG current change (%, negative = inhibition) at 10uM” value of the first is higher: 17.7% for the first, -67.7% for the second.

Going from `O=C(Oc1c(Br)cc(C(=S)N2CCOCC2)cc1Br)c1ccc(Cl)cc1` to `COc1ccc(Cl)cc1NC(=O)CCCNC(=O)c1ccc(Cl)cc1`, the “hERG current change (%, negative = inhibition) at 10uM” value falls from 11.3% to -4.84%.

Compared with `CC(=O)N1N=C(c2ccc(NS(=O)(=O)c3ccccc3)cc2)CC1c1ccco1` (stereo not drawn), `NC(=O)CSc1oc(-c2cccs2)nc1S(=O)(=O)c1ccccc1` is lower in “hERG current change (%, negative = inhibition) at 10uM” value: -12.2% for the first, -15.5% for the second.

Going from `Cc1ccc(-n2ncc3c2CC(C)(C)CC3NC(=O)CCN2CCCCC2=O)cc1` (stereo not drawn) to `Cc1ccc(-n2ncc3c2CC(C)(C)CC3NC(=O)CCN2CCCO2)cc1` (stereo not drawn), the “hERG current change (%, negative = inhibition) at 10uM” value falls from 3.16% to -37.7%.

First: Cc1ccc(-n2ncc3c2CC(C)(C)CC3NC(=O)CCc2c(C)noc2C)cc1 (stereo not drawn)
Second: Cc1ccc(-n2ncc3c2CC(C)(C)CC3NC(=O)CCc2cccnc2)cc1 (stereo not drawn)
The “hERG current change (%, negative = inhibition) at 10uM” value of the first is higher: -32.3% for the first, -63.9% for the second.

First: O=c1ccc2cc(S(=O)(=O)N3CCN(c4cc(Cl)ccc4Cl)CC3)ccc2o1
Second: CCOc1ncccc1C(=O)Nc1cc(S(=O)(=O)N2CCCCC2)ccc1Cl
The “hERG current change (%, negative = inhibition) at 10uM” value of the first is lower: -20.7% for the first, 20.5% for the second.

Compared with `Cc1cc(NC(=O)CSCC(=O)Nc2ccccc2Oc2ccccc2)no1`, `COc1ccc(NC(=O)CN(C)C(=O)CSCC(=O)Nc2ccc(C)cc2)cc1` is higher in “hERG current change (%, negative = inhibition) at 10uM” value: -8.79% for the first, -0.753% for the second.

First: COc1cccc(/C=N/NC(=O)CN2CC(c3ccccc3)CC2=O)c1O (stereo not drawn)
Second: COc1cc(C2/C(=C(/O)c3ccccc3)C(=O)C(=O)N2c2ccccn2)ccc1O (stereo not drawn)
The “hERG current change (%, negative = inhibition) at 10uM” value of the first is lower: -9.13% for the first, 25.1% for the second.

Compared with `O=c1[nH]c2ccccc2c(O)c1-[n+]1ccccc1.[Cl-]`, `Cl.c1ccc(CSCc2cn3ccccc3n2)cc1` is lower in “hERG current change (%, negative = inhibition) at 10uM” value: 22.5% for the first, 2.98% for the second.

Compared with `Oc1ccc(/C=N/Nc2nc(N3CCCC3)nc(N3CCCC3)n2)cc1O`, `CC(=O)N1CCN(Cc2nc3cc(NC(=O)c4ccccc4Cl)ccc3n2C)CC1` is lower in “hERG current change (%, negative = inhibition) at 10uM” value: 2.71% for the first, -20.8% for the second.

Compared with `Cc1ccccc1NC(NC(=O)OCCn1c([N+](=O)[O-])cnc1C)C(Cl)(Cl)Cl` (stereo not drawn), `Cc1ccc(NC(NC(=O)OCCn2c([N+](=O)[O-])cnc2C)C(Cl)(Cl)Cl)cc1` (stereo not drawn) is higher in “hERG current change (%, negative = inhibition) at 10uM” value: 2.42% for the first, 6.71% for the second.

Compared with `Cc1ncc([N+](=O)[O-])n1CCOC(=O)NC(Nc1ccc(F)cc1)C(Cl)(Cl)Cl` (stereo not drawn), `Cc1ccc(OCC(=O)N(C)CC(=O)Nc2ccc(F)cc2)c([N+](=O)[O-])n1` is higher in “hERG current change (%, negative = inhibition) at 10uM” value: -54.6% for the first, -24.2% for the second.

First: CN(CC(=O)Nc1cccc(F)c1)C(=O)c1cn2ccccc2n1
Second: CN(CC(=O)Nc1ccc(Cl)c(C(F)(F)F)c1)C(=O)c1cn2ccccc2n1
The “hERG current change (%, negative = inhibition) at 10uM” value of the first is higher: -5% for the first, -61.9% for the second.

First: Cc1ccc(OCC(=O)N(C)CC(=O)Nc2ccc(Cl)c(C(F)(F)F)c2)c([N+](=O)[O-])n1
Second: Cc1ccc(OCC(=O)N(C)CC(=O)Nc2ccccc2Cl)c([N+](=O)[O-])n1
The “hERG current change (%, negative = inhibition) at 10uM” value of the first is lower: -54.8% for the first, -16.7% for the second.

Compared with `CN(CC(=O)Nc1ccc(Cl)c(C(F)(F)F)c1)C(=O)CCN1C(=O)C2CC=CCC2C1=O` (stereo not drawn), `CN(CC(=O)Nc1ccc(Cl)c(C(F)(F)F)c1)C(=O)CCN1C(=O)C2CCCCC2C1=O` (stereo not drawn) is lower in “hERG current change (%, negative = inhibition) at 10uM” value: -37.2% for the first, -50.2% for the second.

Going from `CN(CC(=O)Nc1ccc(Cl)c(C(F)(F)F)c1)C(=O)CNC(=O)C1CCCCC1` to `CN(CC(=O)Nc1ccc(Cl)c(C(F)(F)F)c1)C(=O)CCCNC(=O)c1ccc(Cl)cc1`, the “hERG current change (%, negative = inhibition) at 10uM” value falls from -31.5% to -52.2%.

Compared with `COc1ccccc1C(=O)NCCC(=O)N(C)CC(=O)Nc1ccc(Cl)cc1`, `COc1ccc(Cl)cc1NC(=O)CN(C)C(=O)CCNC(=O)c1ccccc1OC` is higher in “hERG current change (%, negative = inhibition) at 10uM” value: -31.9% for the first, -9.08% for the second.

Compared with `CCOc1ccc(NC(=O)CN(C)C(=O)c2cn3ccccc3n2)cc1OCC`, `COc1ccc(CCC(=O)N(C)CC(=O)Nc2ccc(Cl)c(C(F)(F)F)c2)cc1` is higher in “hERG current change (%, negative = inhibition) at 10uM” value: -19.2% for the first, 22.2% for the second.

Compared with `O=C(COC(=O)CN1C(=O)C2CC=CCC2C1=O)Nc1cc(C(F)(F)F)ccc1N1CCOCC1` (stereo not drawn), `O=C(CCCN1C(=O)CCC1=O)Nc1ccc(Cl)c(C(F)(F)F)c1` is higher in “hERG current change (%, negative = inhibition) at 10uM” value: -26.8% for the first, -18.8% for the second.

Compared with `CC(/C=N/n1c(-c2cc(C)[nH]n2)n[nH]c1=S)=C\c1ccccc1`, `Cc1cc(C)n(/N=C/c2ccccc2)c(=O)c1C#N` is higher in “hERG current change (%, negative = inhibition) at 10uM” value: 14.7% for the first, 17% for the second.

Compared with `CN(CC(=O)Nc1ccc(Cl)c(C(F)(F)F)c1)Cc1cc(=O)n2ccsc2n1`, `CN(CC(=O)Nc1ccc(Cl)cc1)Cc1cc(=O)n2ccsc2n1` is higher in “hERG current change (%, negative = inhibition) at 10uM” value: -82.8% for the first, -33.3% for the second.

Compared with `O=C(CCCCCN1C(=O)CCC1=O)Nc1ccc(Cl)c(C(F)(F)F)c1`, `COc1ccc(NC(=O)CSCC(=O)N(C)CC(=O)Nc2ccc(Cl)c(C(F)(F)F)c2)cc1` is lower in “hERG current change (%, negative = inhibition) at 10uM” value: -58.7% for the first, -68.6% for the second.

Going from `Cc1ccc(NC(=O)CN(C)Cc2cc(=O)n3ccsc3n2)cc1` to `CN(CC(=O)Nc1cccc(F)c1)C(=O)CCCNC(=O)c1ccc(Cl)cc1`, the “hERG current change (%, negative = inhibition) at 10uM” value falls from -7.66% to -36.7%.

Going from `COc1cccc(NC(=O)CN(C)C(=O)CCCNC(=O)c2ccc(Cl)cc2)c1` to `COc1ccc(Cl)cc1NC(=O)CN(C)C(=O)CCCNC(=O)c1ccc(Cl)cc1`, the “hERG current change (%, negative = inhibition) at 10uM” value falls from -46.5% to -55.4%.

Going from `CC(=O)N1N=C(c2ccc(C)cc2)OC1c1cccnc1` (stereo not drawn) to `COc1cccc(NC(=O)CSc2nnc3c(n2)[nH]c2ccc(C)cc23)c1`, the “hERG current change (%, negative = inhibition) at 10uM” value falls from 8.57% to 8.36%.

Going from `CCOC(=O)C1CCCN(S(=O)(=O)c2ccc(-n3cnnn3)c(C)c2)C1` (stereo not drawn) to `COc1ccccc1C(=O)N1CCN(Cc2nc3cc([N+](=O)[O-])ccc3n2C)CC1`, the “hERG current change (%, negative = inhibition) at 10uM” value falls from -11.3% to -67.6%.

First: Cn1c(CN2CCN(C(=O)c3ccccc3Cl)CC2)nc2cc([N+](=O)[O-])ccc21
Second: COc1ccc(C(=O)NCCc2nc3cc([N+](=O)[O-])ccc3n2C)cc1
The “hERG current change (%, negative = inhibition) at 10uM” value of the first is lower: -70.7% for the first, -39.9% for the second.
